# Only some compounds are listed: those with a hit (about 2.9% of all), similar ones and a draw of the others.
# HSF1 inh = HSF1 inhibitors in luciferase reporter cells, primary screen, cell-based, NIH3T3, luminescence | NIH3T3-HGL HSE-luciferase, MG132-induced, luminescence 8 h; hits give low values | activity change, negative = inhibition, % at 7.5 µM (by protocol) | 300,000 compounds, 0.77% hits | AID 2098, 2009;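 active = more than half of replicate wells show activity change below -50%, luminescence cut by over half; inconclusive = some wells, but at most half, below -50%; inactive = no replicate well below -50%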;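 note: luciferase reports HSF-1 transcriptional activity via heat shock element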
# S1P4 ag = S1P4 receptor agonists, primary screen, cell-based; 220,000 compounds, 0.35% hits; activation, % at 4.98 µM; AID 1509, 2009; Sphingosine 1-phosphate receptor 4 (Homo sapiens), O95977; S1P4-expressing cell line, agonist reporter assay; in the data active = activation above about 11%
# Target sequence (O95977 whole entry, looked up): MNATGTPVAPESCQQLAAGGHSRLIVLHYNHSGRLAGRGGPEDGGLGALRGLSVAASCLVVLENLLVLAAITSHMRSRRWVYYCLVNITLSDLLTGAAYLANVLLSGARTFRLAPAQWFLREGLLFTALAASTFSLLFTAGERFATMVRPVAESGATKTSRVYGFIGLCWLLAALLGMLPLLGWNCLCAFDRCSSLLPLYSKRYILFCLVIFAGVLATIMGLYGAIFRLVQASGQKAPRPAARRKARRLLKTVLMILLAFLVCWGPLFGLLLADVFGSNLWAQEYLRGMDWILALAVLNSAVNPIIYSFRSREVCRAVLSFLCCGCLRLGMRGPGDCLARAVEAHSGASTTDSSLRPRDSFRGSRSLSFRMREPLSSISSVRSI
# HSF1 activator = HSF-1 activators, primary screen, NIH3T3-HGL cells, MG132 stress, luminescence, single point; NIH3T3-HGL HSF-1 luciferase reporter, 8 h; 100% = twice DMSO control signal; activation, % at 9 µM; 300,000 compounds, 1.7% hits; AID 504408, 2011;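 active = mean replicate activation of at least 50% with a set share of replicates each reaching 50%; inconclusive = only one of those two conditions met; inactive = mean below 50% and too few replicates reaching it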
# S1P4 antag = S1P4 receptor antagonists, primary screen, cell-based | Sphingosine 1-phosphate receptor 4 (Homo sapiens), O95977 | S1P4-expressing cells, antagonist mode, reporter read-out | inhibition, % at 4.98 µM | 220,000 compounds, 0.26% hits | AID 1510, 2009; in the data active = inhibition above about 29%
# S1P3 antagonist = S1P3 receptor antagonists, primary screen, cell-based; 170,000 compounds, 0.27% hits; CHO S1P3 NFAT-BLA reporter, FRET fluorescence, antagonist mode; Sphingosine 1-phosphate receptor 3 (Homo sapiens), Q99500; inhibition, % at 4.98 µM;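 active = inhibition above the plate cutoff, the mean inhibition of test wells on that plate plus 3 SD, cut at about 28% in these data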;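 note: cells challenged with S1P at its EC80 of 0.8 µM; blue over green emission ratio from cleaved BLA substrate after 4 h stimulation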
# Hsp70 act = Hsp70 transcriptional activators, primary screen, cell-based, HeLa, Hsp70 promoter luciferase, luminescence, 10 µM | activation, % at 10 µM | AID 1203, 2008 | HeLa Hsp70 promoter luciferase reporter; scaled: vehicle 0, proteasome-inhibitor control 100% | 200,000 compounds, 0.04% hits;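 active = activation above the mean across all tested compounds plus 3 SD, cutoff set per campaign, cut at about 5.5% in these data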
# S1P4 antag conf = S1P4 receptor antagonists, human, confirmation, cell-based. inhibition, % at 4.98 µM. S1P4-expressing cell line, antagonist mode, reporter read-out. shares compounds with S1P4 antag. 520 compounds, 71% hits; in the data active = inhibition above about 30%
# S1P1 antag = S1P1 receptor antagonists, human, counter-screen for S1P4 antagonist project, cell-based | shares compounds with S1P4 antag | cell-based S1P1 antagonist counterscreen, inhibition | inhibition, % at 4.98 µM | 520 compounds, 37% hits; in the data active = inhibition above about 40%;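 note: receptor stimulated with S1P near its EC80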
# A number is an active result; 0 = inactive; ? = inconclusive; - = no result given.
SMILES,HSF1 inh,S1P4 ag,HSF1 activator,S1P4 antag,S1P3 antagonist,Hsp70 act,S1P4 antag conf,S1P1 antag
Cc1ccc(-c2csc(NC(=O)C3CCN(S(=O)(=O)c4cccs4)CC3)n2)cc1,0,0,0,59,0,0,0,0
CCN(Cc1ccccc1)C(=O)CCS(=O)(=O)c1ccc2c(c1)n(C)c(=O)c(=O)n2C,0,-,0,-,-,-,-,-
Cc1cc(=O)oc2cc(OCC(=O)OCC(=O)N(C)C3CCS(=O)(=O)C3)ccc12 (stereo unspecified),0,0,0,0,0,-,-,-
COc1cc(/C=C2\C(=N)N3N=C(S(=O)(=O)CC(C)C)SC3=NC2=O)ccc1OC(=O)c1ccco1,0,-,0,-,-,-,-,-
COc1ccc(-c2cc(C#N)nc(Cl)n2)cc1,0,0,0,57,0,-,97,0
N/C(=N/OC(=O)c1ccccc1Cl)c1ncc([N+](=O)[O-])s1,0,0,179.4,33.7,0,-,0,0
CC(C)(C)OC(=O)N[C@@H](Cc1ccccc1)c1nnc(SCC(=O)O)o1,0,0,0,0,0,0,-,-
O=C(NCc1cccnc1)C(=O)N/N=C/c1ccc([N+](=O)[O-])cc1,0,0,0,30,0,0,0,0
O=C(CS(=O)(=O)Nc1ccc(F)cc1Cl)Nc1ccc(F)cc1Cl,0,-,0,-,-,-,-,-
Cc1ccc(CNC(=O)CSc2c3c(nc4ccc(Cl)cc24)CCCC3)o1,0,0,119.7,35.0,-,0,29.1,0
COc1ccc(C(=O)N/C(=C\c2cn(C)c3ccccc23)C(=O)NCCCN2CCOCC2)cc1,0,-,0,-,-,-,-,-
CS(=O)(=O)c1ncc(Cl)c(C(=O)Nc2ccc3ccccc3c2)n1,-93,0,0,41,0,0,119,54
Cc1ccc(NC(=O)CN(C)C2CCCCC2)cc1Br,0,0,0,32,0,0,0,0
O=C(Nc1ccc(N2CCOCC2)cc1)c1ccc(Br)o1,0,-,0,-,-,-,-,-
Cc1nccc(-c2cc(-c3ccc(Cl)cc3Cl)no2)n1,0,0,0,0,0,-,-,-
Cc1ccc(NC(=O)CS(=O)CC(=O)Nc2ccc(N3CCOCC3)cc2)cc1Cl (stereo unspecified),0,0,0,30,0,0,0,0
Cc1ccc2[nH]c(O)c(N=NC(N)=S)c2c1,0,0,0,0,0,-,-,-
Cc1ccc(NC(=O)c2sc3nc[nH]c(=O)c3c2C)c(C)c1,0,0,0,0,-,0,-,-
O=c1c2ccccc2nc(SCc2ccncc2)n1CC1CCCO1 (stereo unspecified),0,0,0,0,0,0,-,-
CC1CCN(CCc2nc3cc(NC(=O)Nc4ccccc4)ccc3n2C)CC1,0,0,177,32,0,0,0,0
Cc1cccc(-c2nc3c(s2)CCc2onc(-c4ccc(Br)cc4)c2-3)c1,0,-,0,-,-,-,-,-
O=C(CSc1nnc(COc2ccccc2)o1)Nc1ccc(F)cc1,0,-,0,-,-,-,-,-
CCCn1c(N)c(C(=O)CSc2nc(C)nc3sc(C)c(C)c23)c(=O)[nH]c1=O,0,-,0,-,-,-,-,-
COc1ccc(NC(=O)CSc2nc3ccccc3nc2N2CCCC2)cc1Cl,0,-,0,-,-,-,-,-
O=C(c1cc(COc2ccc(F)cc2Cl)on1)N1CC[C@@H]2CCCC[C@H]2C1,0,-,0,-,-,-,-,-
SMILES,HSF1 inh,S1P4 ag,HSF1 activator,S1P4 antag,S1P3 antagonist,Hsp70 act,S1P4 antag conf,S1P1 antag
CNC(=S)N1CCc2cc(OC)c(OC)cc2C1COc1ccc(OC)cc1 (stereo unspecified),0,0,0,0,0,0,-,-
CCc1nc2c(oc3ccccc32)c(=O)[nH]1,0,0,0,0,-,0,-,-
Nc1ncnc2c1ncn2C1OC(CO)C(O)C1O (stereo unspecified),0,0,0,39,0,0,67,41
COC(=O)CCC(=O)N1CCCC(N2CCN(c3cccc(C(F)(F)F)c3)CC2)C1 (stereo unspecified),0,-,0,-,-,-,-,-
C=CCOC(=O)C1=C(C)N=C2SCCC(=O)N2C1c1ccc(OC(=O)c2ccco2)cc1 (stereo unspecified),0,0,0,37.7,-,0,58.6,52.3
CN(C)CC(CCC(CN(C)C)C(=O)c1ccccc1)C(=O)c1ccccc1 (stereo unspecified),-69,0,0,41,0,-,110,0
Oc1[nH]c2ccc(Br)cc2c1N=NC(=S)N1CCOCC1,0,0,240.1,32.7,0,-,101.5,58.3
O=C(/C=C/c1c(F)cccc1Cl)c1ccc(O)cc1,0,0,0,42,0,-,62,0
Cc1cc2c(c(N3CCOCC3)n1)C(=O)OC2,0,0,0,35,-,0,0,0
CS(=O)(=O)c1ccc(Cl)c(NC(=O)Cc2c(F)cccc2Cl)c1,0,0,0,0,0,0,-,-
c1ccc(CN2CCN(c3nc(N4CCOCC4)c4ccccc4n3)CC2)cc1,0,0,0,36,-,0,0,0
O=C1C2CC(O)CN2C(=O)N1c1ccccc1 (stereo unspecified),0,0,0,0,0,0,-,-
CCCCN1C(=O)C(=O)NC[C@@H]1CCCCN,0,-,0,-,-,-,-,-
CC(C)N1CCC2(CC1)N=C(c1ccc3c(c1)OCO3)CC(c1cc(Cl)ccc1O)N2 (stereo unspecified),0,0,0,35,0,0,79,0
O=C(NCCNC(=O)c1ccccn1)c1ccc(-c2ccccc2)cc1,0,-,0,-,-,-,-,-
O=C(/C=C/c1ccccc1)CC(O)(c1ccccc1)C(F)(F)F (stereo unspecified),0,0,0,46.9,-,0,106.2,41.4
Cc1ccc(C(=O)N/C(=C\c2ccc(-c3ccc(Cl)cc3)o2)C(=O)NCCCN(C)C)cc1,0,0,0,36.0,0,0,0,0
O=C(OCn1ncc(Br)c(Br)c1=O)c1ccc(F)cc1,-94,0,0,78,-,0,117,47
COc1ccc(Nc2nnc(SCC(=O)NC(=O)Nc3ccc4c(c3)OCCO4)s2)cc1,0,0,0,0,0,0,-,-
O=C(NCc1cccnc1)Nc1ccc(Cl)cc1Cl,0,-,0,-,-,-,-,-
O=C(Cn1c(-c2ccccc2)c[n+]2ccsc12)c1ccc([N+](=O)[O-])cc1,0,0,0,0,0,0,-,-
